Laboratory results published in PubChem BioAssay AID1159580 (chemical genetic matrix, 2015).
In all, about 5,500 compounds went through this assay and about 2,000 (36%) were called active. Another 18% or so got no clear call; they are omitted. This is one part of the list. Values without a mark were called inactive. No stated cut-off is given here; in the data, active means normalized growth mostly below about 0.91 (no sharp cut-off); inconclusive means no clear call, values can overlap the other calls; inactive means mostly above about 0.92.

Test: chemical genetic growth profiling, strain panel (AID 1159580);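 further: tested at 20 µM; growth read once vehicle control cultures reached saturation at 30 °C; 1 = growth at the plate median or of vehicle wells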
Settings: S. cerevisiae deletion strains, growth OD

## COc1ccc(-c2c(OC)c3c(OC)c4c(cc3oc2=O)OC(C)(C)C=C4)cc1
Locus YBR021W, strain FUR4, stronger effect = lower value
  normalized growth: 1.08
Locus YBR229C, strain ROT2, stronger effect = lower value
  normalized growth: 1.03
Locus YCL029C, strain bik1, stronger effect = lower value
  normalized growth: 0.974
Locus YDL035C, strain GPR1, stronger effect = lower value
  normalized growth: 1.09
Locus YDL074C, strain BRE1, stronger effect = lower value
  normalized growth: 1.18
Locus YDL101C, strain DUN1, stronger effect = lower value
  normalized growth: 0.99
Locus YDL185W, strain tfp1, stronger effect = lower value
  normalized growth: 0.988
Locus YDL192W, strain arf1, stronger effect = lower value
  normalized growth: 1.08
Locus YDR101C, strain arx1, stronger effect = lower value
  normalized growth: 1.07
Locus YDR162C, strain NBP2, stronger effect = lower value
  normalized growth: 1.06
Locus YDR318W, strain mcm21, stronger effect = lower value
  normalized growth: 1
Locus YDR388W, stronger effect = lower value
  normalized growth: 0.983
Locus YDR502C, strain sam2, stronger effect = lower value
  normalized growth: 1.05
Locus YEL061C, strain CIN8, stronger effect = lower value
  normalized growth: 1.02
Locus YER110C, stronger effect = lower value
  normalized growth: 0.973
Locus YER155C, strain BEM2, stronger effect = lower value
  normalized growth: 1.01
Locus YER167W, strain BCK2, stronger effect = lower value
  normalized growth: 1.01
Locus YGL078C, strain dbp3, stronger effect = lower value
  normalized growth: 1.02
Locus YGL086W, strain mad1, stronger effect = lower value
  normalized growth: 1.05
Locus YGL248W, strain PDE1, stronger effect = lower value
  normalized growth: 1.07
Locus YGR135W, strain pre9, stronger effect = lower value
  normalized growth: 1.02
Locus YGR252W, strain gcn5, stronger effect = lower value
  normalized growth: 1.21
Locus YHR030C, strain SLT2, stronger effect = lower value
  normalized growth: 1
Locus YHR079C, strain IRE1 (second series), stronger effect = lower value
  normalized growth: 0.991
Locus YHR094C, strain hxt1, stronger effect = lower value
  normalized growth: 1
Locus YHR129C, strain ARP1, stronger effect = lower value
  normalized growth: 1.02
Locus YHR200W, strain rpn10, stronger effect = lower value
  normalized growth: 1.04
Locus YIL066C, strain RNR3, stronger effect = lower value
  normalized growth: 1.01
Locus YIL073C, strain SPO22, stronger effect = lower value
  normalized growth: 1.12
Locus YIL125W, strain kgd1, stronger effect = lower value
  normalized growth: 1.02
Locus YIR030C, strain dcg1, stronger effect = lower value
  normalized growth: 1.01
Locus YJL095W, strain BCK1, stronger effect = lower value
  normalized growth: 1.08
Locus YJL134W, strain LCB3, stronger effect = lower value
  normalized growth: 0.991
Locus YJL168C, strain set2, stronger effect = lower value
  normalized growth: 1
Locus YJL187C, strain SWE1 (second series), stronger effect = lower value
  normalized growth: 1
Locus YJR075W, strain HOC1, stronger effect = lower value
  normalized growth: 1
Locus YKL009W, strain mrt4, stronger effect = lower value
  normalized growth: 1.03
Locus YKL068W, stronger effect = lower value
  normalized growth: 1.03
Locus YKL085W, strain MDH1 (second series), stronger effect = lower value
  normalized growth: 1.04
Locus YKL085W, strain MDH1, stronger effect = lower value
  normalized growth: 1.04
Locus YKL190W, strain CNB1, stronger effect = lower value
  normalized growth: 0.988
Locus YKR001C, strain vps1, stronger effect = lower value
  normalized growth: 1.09
Locus YLR039C, strain RIC1, stronger effect = lower value
  normalized growth: 1.22
Locus YLR058C, strain SHM2, stronger effect = lower value
  normalized growth: 1.01
Locus YLR102C, strain apc9, stronger effect = lower value
  normalized growth: 0.972
Locus YLR268W, strain sec22, stronger effect = lower value
  normalized growth: 1.04
Locus YLR330W, strain CHS5, stronger effect = lower value
  normalized growth: 1.03
Locus YLR342W, strain FKS1 (second series), stronger effect = lower value
  normalized growth: 1.03
Locus YLR371W, strain rom2, stronger effect = lower value
  normalized growth: 0.992
Locus YML016C, strain PPZ1, stronger effect = lower value
  normalized growth: 1.01
Locus YML032C, strain rad52, stronger effect = lower value
  normalized growth: 0.987
Locus YML124C, strain tub3, stronger effect = lower value
  normalized growth: 1.03
Locus YMR078C, strain ctf18, stronger effect = lower value
  normalized growth: 0.993
Locus YMR223W, strain ubp8, stronger effect = lower value
  normalized growth: 1.02
Locus YMR307W, strain GAS1, stronger effect = lower value
  normalized growth: 1.32
Locus YNL067W, strain RPL9B, stronger effect = lower value
  normalized growth: 1
Locus YNL153C, strain GIM3, stronger effect = lower value
  normalized growth: 1.01
Locus YNL233W, strain BNI4, stronger effect = lower value
  normalized growth: 1.05
Locus YNL250W, strain rad50, stronger effect = lower value
  normalized growth: 0.999
Locus YNL271C, strain bni1, stronger effect = lower value
  normalized growth: 1.03
Locus YNL298W, strain CLA4, stronger effect = lower value
  normalized growth: 1.03
Locus YNL307C, strain MCK1, stronger effect = lower value
  normalized growth: 0.967
Locus YNR052C, strain pop2, stronger effect = lower value
  normalized growth: 1.02
Locus YOL006C, strain TOP1, stronger effect = lower value
  normalized growth: 1.54 [resistant] (active)
Locus YOL012C, strain htz1
  normalized growth: 1.03
Locus YOL147C, strain pex11, stronger effect = lower value
  normalized growth: 0.997
Locus YOR061W, strain CKA2, stronger effect = lower value
  normalized growth: 1.02
Locus YOR069W, strain VPS5, stronger effect = lower value
  normalized growth: 0.993
Locus YOR136W, strain idh2, stronger effect = lower value
  normalized growth: 1
Locus YOR144C, strain elg1, stronger effect = lower value
  normalized growth: 1.03
Locus YOR184W, strain ser1, stronger effect = lower value
  normalized growth: 1.11
Locus YOR316C, strain cot1, stronger effect = lower value
  normalized growth: 0.975
Locus YPL055C, strain LGE1, stronger effect = lower value
  normalized growth: 1.16
Locus YPR119W, strain clb2, stronger effect = lower value
  normalized growth: 0.978
Locus YPR141C, strain kar3, stronger effect = lower value
  normalized growth: 1.03
Locus YPR163C, strain tif3, stronger effect = lower value
  normalized growth: 1
Locus YPR167C, strain met16, stronger effect = lower value
  normalized growth: 1.01
Strain wtn01, stronger effect = lower value
  normalized growth: 1.07
